Most compounds without a hit are left out; they make up all but 4.2% or so of the library.
GDH-TPI counter-1 – inhibits GDH-TPI coupling enzymes, artifact for Mtb FBA screen; GDH-TPI coupled enzyme counterscreen, NADH absorbance; inhibition, % at 4.8 µM; 360,000 compounds, 1.2% hits; AID 588335; in the data active = inhibition above about 30%
CCHFV vOTU inh – CCHFV vOTU protease inhibition; Pep-AMC fluorescence; inhibition, % at 11.5 µM; 370,000 compounds, 0.55% hits; AID 651958; in the data active = inhibition above about 30%
FBA Mtb inh – inhibits M. tuberculosis FBA enzyme; purified M. tuberculosis FBA, fluorescence read-out; inhibition, % at 1 µM; 360,000 compounds, 2.3% hits
Target sequence (P9WQA3 whole entry, looked up): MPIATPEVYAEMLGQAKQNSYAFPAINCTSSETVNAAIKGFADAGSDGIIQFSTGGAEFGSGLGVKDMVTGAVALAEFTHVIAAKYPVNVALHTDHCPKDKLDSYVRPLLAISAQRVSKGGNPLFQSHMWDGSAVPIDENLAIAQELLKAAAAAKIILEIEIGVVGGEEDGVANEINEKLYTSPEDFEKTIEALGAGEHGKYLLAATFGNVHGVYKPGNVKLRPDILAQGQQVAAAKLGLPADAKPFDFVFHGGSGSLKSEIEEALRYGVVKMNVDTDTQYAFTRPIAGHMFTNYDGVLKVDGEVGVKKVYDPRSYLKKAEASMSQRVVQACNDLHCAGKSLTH
RecA splice inh – blocks M. tuberculosis RecA intein splicing | cell-free RecA intein splicing, fluorescence | inhibition, % (no concentration beside the values) | 290,000 compounds, 0.75% hits | AID 2221; in the data active = inhibition above about 30%
Mtb FBA confirm – confirmation of M. tuberculosis fructose-bisphosphate aldolase inhibitors. AID 651616. inhibition, % at 1 µM. purified M. tuberculosis FBA, fluorescence read-out. 5,600 compounds, 78% hits. shares compounds with FBA Mtb inh
GDH-TPI counter-2 – inhibits GDH-TPI coupling enzymes, flagging Mtb FBA hits; shares compounds with FBA Mtb inh; GDH-TPI coupled enzyme counterscreen, fluorescence; inhibition, % at 1 µM; 5,600 compounds, 81% hits; AID 652141; in the data active = inhibition above about 10%
Of the large screens only hits and unclear results are named; the others gave an inactive call (follow-up assays come after a bar, where shown). Rule as the data show it, unless noted: active = inhibition above about 27%; inactive = the rest.

O=C(O[C@@H]1Cc2c(O)cc(O)cc2O[C@@H]1c1cc(O)c(O)c(O)c1)c1cc(O)c(O)c(O)c1	none (no result: GDH-TPI counter-1, CCHFV vOTU inh, FBA Mtb inh)
CN(C)CCNC(=O)C1Cc2c(-c3ccccc3Oc3ccccc3)ccnc2O1 (centres undefined)	none (no result: RecA splice inh)
C=C1CCC2C(C)(C(=O)O)CCCC2(C)C1CCC(CO)CCO (centres undefined)	none (no result: RecA splice inh)
Cc1cccn2c(=O)c3cc(C(=O)N4CCCCC4C)sc3nc12 (centres undefined)	none (no result: RecA splice inh)
COc1ccc2nc3c(C)n(C)ccc-3c2c1	FBA Mtb inh 57 (no result: RecA splice inh) | Mtb FBA confirm 73 | GDH-TPI counter-2 49
Clc1ccc(-c2nc3cnccn3c2Nc2ccc3c(c2)OCO3)cc1	none
O=c1nc(-c2ccccc2Cl)c2cc(F)ccc2[nH]1	FBA Mtb inh 53 | Mtb FBA confirm 53 | GDH-TPI counter-2 46
COc1ccc(OC)c(-n2c(O)c(C=Nc3c(C)n(C)n(-c4ccccc4)c3=O)c(=O)[nH]c2=O)c1	none
O=C1OCCN1C(=O)[C@H]1[C@H](c2ccc([N+](=O)[O-])cc2)C(c2cccc(Cl)c2)=NN1c1ccc(Br)cc1	none (no result: RecA splice inh)
COc1ccc(CNC(=O)C2Cc3c(-c4ccc5c(c4)OCO5)ccnc3O2)cc1OC (centres undefined)	FBA Mtb inh 31 (no result: RecA splice inh) | Mtb FBA confirm active | GDH-TPI counter-2 active
Cc1[nH]c2c(C)cccc2c1CCNC(=O)c1ccc2c(c1[N+](=O)[O-])C(=O)c1ccccc1C2=O	none
COc1ccc(CN2C[C@]3(C=C4CCCCC4n4c(=O)n(-c5ccccc5)c(=O)n43)N=C2NC(=O)c2ccccc2)c(OC)c1 (some centres undefined)	none (no result: GDH-TPI counter-1, FBA Mtb inh, RecA splice inh)
CCOC(=O)C1(C)CCCN(C(=O)c2cccc3ccccc23)C1 (centres undefined)	none (no result: RecA splice inh)
O=C(COC(=O)C1COc2ccccc2O1)Nc1ccccc1OC(F)F (centres undefined)	none (no result: RecA splice inh)
Cc1cccn2c(=O)c3cc(C(=O)NCc4ccco4)c(=N)n(C4CCCC4)c3nc12	FBA Mtb inh 90 | Mtb FBA confirm 78 | GDH-TPI counter-2 63
COC(=O)C1CN(Cc2ccc(F)cc2)CCS(=O)(=O)N1Cc1cn(CCOC(C)=O)nn1 (centres undefined)	none (no result: GDH-TPI counter-1, FBA Mtb inh, RecA splice inh)
COc1ccccc1NS(=O)(=O)c1ccc(C(=O)N2CCN(c3ccccc3)CC2)cc1	none (no result: RecA splice inh)
COc1ccc2cc(C#N)c(NC(C)C)nc2c1	FBA Mtb inh 55 | Mtb FBA confirm inactive | GDH-TPI counter-2 inactive
Cc1ccc2[nH]c(=O)c(CN(CC3CCCO3)S(=O)(=O)c3c(C)ccc4nsnc34)cc2c1 (centres undefined)	none
CN(C(=O)c1ccncc1)c1nnc(-c2ccccn2)s1	FBA Mtb inh 48 | Mtb FBA confirm 146 | GDH-TPI counter-2 133
CCCCNc1c(-c2cccc(-c3ccc(OC)cc3)c2)nc2ccc(C)cn12	FBA Mtb inh 31 | Mtb FBA confirm inactive | GDH-TPI counter-2 inactive
O=C(Nc1ccccc1)c1cccc(=O)o1	GDH-TPI counter-1 33.3, FBA Mtb inh 51.7 | Mtb FBA confirm 196.7 | GDH-TPI counter-2 174.3
O=C(Nc1ccccc1)Nc1nnc(/C=C/c2ccccc2Cl)s1	none
Cc1ccc(CCN2CC(C(=O)NCCN(C)C)CC2=O)cc1 (centres undefined)	none
Cc1cc(Oc2nc3ccccn3c(=O)c2/C=C(\C#N)C(=O)NC2CCS(=O)(=O)C2)ccc1Cl (centres undefined)	FBA Mtb inh 45 (no result: RecA splice inh) | Mtb FBA confirm 139 | GDH-TPI counter-2 113
CCCCNc1c(-c2cccc(-c3ccc(OC)cc3)c2)nc2cc(C)ccn12	FBA Mtb inh 29 (no result: RecA splice inh) | Mtb FBA confirm 66 | GDH-TPI counter-2 58
CCCn1c(-c2cccs2)nc2ccccc21	FBA Mtb inh 74.5 | Mtb FBA confirm active | GDH-TPI counter-2 174.1
CCCc1cc(NC(=O)COC(=O)c2nccnc2N)n(-c2ccccc2)n1	FBA Mtb inh 84.7 (no result: RecA splice inh) | Mtb FBA confirm 51.0 | GDH-TPI counter-2 44.6
O=c1[nH]cccc1-c1nc2cc(Cl)ccc2n1Cc1ccccc1	FBA Mtb inh 77 | Mtb FBA confirm inactive | GDH-TPI counter-2 inactive
COc1cc2c(cc1OC)CC[N+](C)=C2	FBA Mtb inh 95 | Mtb FBA confirm 111 | GDH-TPI counter-2 76
CCCCCCCCN1C(=O)[C@@H](CC(=O)N2CCC(c3ccccc3)CC2)C[C@@]2(C(=O)OC)C1=C[C@H](C(C)C)O[C@@H]2C1CC1	none (no result: GDH-TPI counter-1, FBA Mtb inh, RecA splice inh)
O=C(O)c1cccc(S(=O)(=O)Nc2ccc([N+](=O)[O-])cc2O)c1	none
COc1cc(OC)c(OC)cc1/C=C1\SC(N2CCCCC2)=NC1=O	none
CCN(CC)c1ccc2c(C)c(-c3ccc(N)cc3)c(=O)oc2c1	none
O=C(O)c1nnn(-c2cccc(C(F)(F)F)c2)c1-c1ccccc1	none
